# This is a sample that favours compounds with a hit; in the whole collection about 3.5% have one here.
# Rv3671c protease: inhibits the M. tuberculosis serine protease Rv3671c; P9WHR9; inhibition, % at 5.96 µM; hit rate 0.048% among 320,000; in the data active = inhibition above about 38%;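 also: extracellular domain of Rv3671c used as enzyme; 0% = enzyme with DMSO and 100% = no enzyme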
# GDH-TPI inh: inhibits GDH-TPI coupling enzymes, artifact for Mtb FBA screen | hit rate 1.2% among 360,000 | GDH-TPI coupled enzyme counterscreen, NADH absorbance | inhibition, % at 4.8 µM; in the data active = inhibition above about 30%;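 also: 0% = DMSO wells and 100% = wells lacking the enzyme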
# FBA Mtb inh: Mtb fructose-bisphosphate aldolase inhibition. AID 588726. purified M. tuberculosis FBA, fluorescence read-out. hit rate 2.3% among 360,000. inhibition, % at 1 µM. P9WQA3; in the data active = inhibition above about 27%;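 also: 0% = vehicle and 100% = reference inhibitor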
# FadD28 binding: blocks FadD28 binding to the bisubstrate probe; hit rate 0.22% among 360,000; inhibition, % at 12.5 µM; fluorescence polarization; in the data active = inhibition above about 8.5%, passing the limit was not always enough
# Mtb hypoxia rep: Mtb hypoxia fluorescent reporter inhibition; fluorescence inhibition, % (concentration not given with the values); hit rate 0.1% among 300,000; M. tuberculosis hypoxia-regulated fluorescent reporter, fluorescence; in the data active = fluorescence inhibition mostly above about 23%, no sharp cut-off; inactive = mostly below about 17%
# UGM FP inh: blocks M. tuberculosis UGM enzyme | hit rate 0.06% among 320,000 | inhibition, % at 10 µM | purified UGM, fluorescence polarization probe displacement; in the data active = inhibition above about 10%, passing the limit was not always enough
# Target sequence (P9WIQ1 whole entry, looked up): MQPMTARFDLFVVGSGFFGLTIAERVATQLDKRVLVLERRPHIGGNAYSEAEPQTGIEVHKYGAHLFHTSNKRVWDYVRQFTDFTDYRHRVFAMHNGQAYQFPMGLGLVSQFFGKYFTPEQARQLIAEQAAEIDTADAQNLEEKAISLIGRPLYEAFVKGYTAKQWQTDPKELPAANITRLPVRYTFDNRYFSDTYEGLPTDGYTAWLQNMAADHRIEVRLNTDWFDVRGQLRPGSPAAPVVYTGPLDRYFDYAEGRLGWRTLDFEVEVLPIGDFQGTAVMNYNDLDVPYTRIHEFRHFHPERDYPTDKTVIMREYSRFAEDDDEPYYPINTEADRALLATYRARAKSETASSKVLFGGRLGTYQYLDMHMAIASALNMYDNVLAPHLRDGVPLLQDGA
# Active calls of the source: *; . = no result given; + = active, no number.
SMILES,Rv3671c protease,GDH-TPI inh,FBA Mtb inh,FadD28 binding,Mtb hypoxia rep,UGM FP inh
CC(CCc1ccccc1)=NNC(=O)c1ccc(CN2CCOCC2)cc1,.,.,.,.,1.0,.
O=C(c1cccc(Br)c1)N1CCCc2ccccc21,-2.3,-7.7,-0.2,-3.7,.,0.8
CC(=NNC(=O)C(C)Sc1ccccc1)c1ccc([N+](=O)[O-])cc1 (stereo not given),.,.,.,.,-0.3,.
COc1cc(/C=C2\SC(c3ccc(C)cc3)=NC2=O)cc(OC)c1O,4.0,13.5,-3.8,3.5,2.6,-1.2
O=C(CN1CCOCC1)NN=Cc1ccc(-c2ccc(C(=O)O)cc2)o1,.,.,.,.,12.3,.
COc1cc(/C=N/NC(=O)c2cc(-c3ccccc3)nc3ccccc23)ccc1O,-12.0,45.7*,7.6,-2.9,.,2.1
CC(=NNC(=O)CN(c1ccc(Oc2ccccc2)cc1)S(C)(=O)=O)C(C)(C)C,.,.,.,.,10.3,.
COc1ccc(OC)c(N=CC2=C(O)CC(C)(C)CC2=O)c1,-9.8,38.5*,2.9,-1.6,6.2,0.4
C=CCN1C(=O)C(Cc2ccc(F)cc2)SC1=NN=Cc1ccco1 (stereo not given),.,.,.,.,12.5,.
CCC1(C)Cc2ccccc2-c2nc3n(c(=O)c21)CCCCC3 (stereo not given),2.3,-3.1,-0.9,-4.0,4.8,.
Cn1cc(-c2nnc(-c3ccccc3)o2)c2ccccc21,0.1,15.0,172.9*,2.0,.,-1.8
CON(C)C(=O)C=CCCCCNC(=O)OC(C)(C)C,.,.,.,.,11.7,.
CCN1C=C(C(=O)OC)C(c2cccc(OC)c2OC)C(C(=O)OC)=C1,0.5,0.9,172.3*,-2.3,5.3,-0.8
CCOC(=O)N1CCN(c2ncnc3c2[nH]c2ccc(OC)cc23)CC1,0.5,15.1,124.7*,0.7,5.8,0.3
Cc1n[nH]c(=S)n1N=Cc1ccc(OCc2ccc(Cl)cc2)cc1,.,.,.,.,7.0,.
N=c1c(S(=O)(=O)c2ccc(Cl)cc2)cc2c(=O)n3ccccc3nc2n1CCN1CCOCC1,3.1,12.4,+,-4.0,3.2,1.7
CN(C)c1ccc(C=NN(CCC(=O)NC(C)(C)C)C2=NS(=O)(=O)c3ccccc32)cc1,.,.,.,.,-3.2,.
COc1ccc(C(CC2(O)C(=O)Nc3ccccc32)=NO)cc1 (stereo not given),.,.,.,.,5.7,.
Cc1cc(NN=C2CCCc3ccccc32)nc2ccccc12,.,.,.,.,-16.4,.
N#Cc1nc(Cc2cccc3ccccc23)oc1NCCCn1ccnc1,-6.4,-13.4,3.6,-0.3,5.4,0.9
Cc1ccc(C)c(NC(=O)CN(C)C(=O)c2ccc(S(=O)(=O)N3CCCCCC3)cc2)c1,3.2,-0.7,0.4,-0.5,31.3*,-1.1
COC1=CC(=O)OC(C=Cc2ccccc2)C1 (stereo not given),.,.,.,.,0.7,.
CN(C(=O)CSc1ncnc2sc3c(c12)CCC3)C1CCS(=O)(=O)C1 (stereo not given),-0.6,12.6,-1.4,-2.7,32.1*,5.7
COC(=O)c1ccc(COc2ccc3ccc(=O)oc3c2)o1,.,5.9,12.2,-1.2,-9.7,4.9
O=C(/C=C/NCc1cccnc1)c1ccc(Br)cc1,-4.1,53.7*,-2.5,-1.7,-11.3,-0.3
SMILES,Rv3671c protease,GDH-TPI inh,FBA Mtb inh,FadD28 binding,Mtb hypoxia rep,UGM FP inh
COC(=O)C1=C(c2ccc(C(C)=O)cc2)CC2CCC1N2C(=O)NCCOc1ccccc1Cl (stereo not given),.,.,.,.,-1.9,.
CCOC(=O)c1cc2ccc(OC(=O)c3ccco3)cc2oc1=O,-1.1,9.4,+,-5.6,17.3,-1.3
O=C(CC(=O)NN=Cc1ccc(C(=O)O)cc1)NCCc1ccccc1,.,.,.,.,9.1,.
CC1=N/C(=C\c2ccc(OC(C)C)cc2)C(=O)N1c1ccc(C(=O)O)cc1,-12.8,33.5*,1.2,1.2,7.5,-1.6
Cc1c(OCc2nn[nH]n2)ccc2c3c(c(=O)oc12)CCCC3,1.6,7.0,124.4*,-3.1,7.7,5.4
COc1ccc(-c2nc(C#N)c(NC(C)c3ccccc3)o2)cc1OC (stereo not given),3.0,12.6,144.5*,-0.6,10.0,0.2
CC1CN(C(C)CO)C(=O)Cc2cc(NC(=O)NC3CCCCC3)ccc2OC1CN(C)S(=O)(=O)c1ccccc1 (stereo not given),.,.,.,.,3.7,.
Cc1ccc(C)n1-c1ccc(C(=O)NCc2cccnc2)cc1,3.5,2.5,31.1*,-1.0,-1.6,-1.7
CCOC(=O)c1cc2c(=O)n3ccccc3nc2n(C(C)C)c1=NC(=O)c1c(-c2c(F)cccc2Cl)noc1C,-10.5,3.0,26.1,-3.0,-4.9,2.5
COc1cc(/C=N/n2nnnc2Nc2ccccc2)cc(OC)c1OC,-14.6,33.7*,-2.0,-7.9,.,-0.4
N#CC1(C#N)COC23CCCCC2C1(C#N)C(=N)O3 (stereo not given),3.6,-1.6,26.2,3.6,3.1,3.7
Cc1ccc(-n2c3nc(=O)[nH]c(=O)c-3cc3c(C)nn(-c4ccccc4)c32)c(C)c1,-2.7,21.3,+,-3.3,.,2.3
Cc1ccc(S(=O)(=O)NN2C(=O)/C(=C/c3cccs3)SC2=S)cc1,0.7,31.2*,-3.7,4.5,4.7,-1.1
C=CCOc1ccc(CC2C(=O)N(C)C(=O)N(C)C2=O)cc1,-8.2,-4.6,-0.1,-1.6,-3.2,0.0
CN(C)CCNc1oc(-c2ccccc2F)nc1C#N,0.8,15.8,145.3*,0.3,.,-3.2
CC(C)CS(=O)(=O)C1=NN2C(=N)/C(=C\c3ccc(OC(=O)c4ccco4)cc3)C(=O)N=C2S1,-9.6,33.8*,-2.4,3.9,.,-2.2
Cc1ccc(-c2nc3cccnc3s2)cc1NS(=O)(=O)c1cccs1,-7.6,8.0,24.9,-3.5,0.5,-1.8
Cc1ccccc1C(=O)Nc1cccc(C(=O)NN=Cc2ccccn2)c1,.,.,.,.,16.2,.
Cc1ccc(S(=O)(=O)Nc2cccc3c2O[C@@H](CN(C)C(=O)Nc2ccc4c(c2)OCO4)[C@H](C)CN([C@@H](C)CO)C3=O)cc1,0.6,8.5,-0.8,10.5*,.,3.4
COc1cc(C=NNC(=O)c2ccc(-c3ccccc3)cc2)ccc1OCC(N)=O,.,.,.,.,1.2,.
O=c1[nH]cccc1-c1nc2ccccc2n1Cc1ccc(F)cc1,-4.2,13.9,172.5*,-1.9,6.0,0.1
CC(C)CC(NC(=O)Nc1ccccc1F)C(=O)O (stereo not given),.,.,.,.,10.8,.
O=C(CC(=O)c1ccccc1O)c1cccc(F)c1,5.1,10.9,4.1,-0.2,.,-1.8
C=CCN(c1ccccc1)S(=O)(=O)c1cccc(C(=O)Oc2ccc3c(C)cc(=O)oc3c2)c1,-1.4,-4.0,+,-3.4,-11.5,-0.4
Nc1nc2sc3c(c2cc1C(=O)NCC(=O)O)CCCC3,8.3,4.4,-2.5,1.1,-3.2,1.1
C[C@]12CCC(=O)C(O)=C1CCC1C2CC[C@]2(C)C(=O)CCC12 (stereo not given in full),.,.,.,.,8.0,.
COc1ccc(C2NC(=O)NC(C)=C2[N+](=O)[O-])cc1OC (stereo not given),7.9,37.4*,0.4,-0.4,9.4,1.9
Nc1c(Br)cc2c3c(cccc13)-c1ccccc1-2,.,.,.,.,-4.9,.
